High-throughput results from PubChem.
The list is not random: actives were taken first. Their share in the collection is about 8.9%.
KB-V1 cytotox – qHTS assay for MDR1-selective chemotherapeutics: Primary screen using the drug-selected MDR subline cells KB-V1 | KB-V1 MDR cells viability, CellTiter-Glo, 72 h | Potency, µM (doses to about 46.1 µM), hits mostly cytotoxic | actives 3.4% (n = 400,000); note: potency is the fitted concentration of half-maximal effect; % is set by controls: 0 for no effect and ±100 for the full control effect; nearly all actives have a fitted effect of over 60% in size
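Readout: CellTiter-Glo luminescence, 10 min after addition. Cells: KB-V1 MDR subline, 72 h at 37 degrees C with compound. Analysis: corrected, normalized data fitted to concentration-effect curves.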
DRD3 antagonist – qHTS of D3 Dopamine Receptor Antagonist: qHTS; D3R cells, DiscoveRx beta-arrestin luminescence, antagonist mode; stronger effect = lower value; actives 2.5% (n = 360,000); max response, negative = inhibition, %; in the data active = max response below about -50%; inconclusive = no clear call, values can overlap the other calls; note: % is set by controls: 0 for no effect and ±100 for the full control effect
Target sequence (P35462 whole entry, looked up): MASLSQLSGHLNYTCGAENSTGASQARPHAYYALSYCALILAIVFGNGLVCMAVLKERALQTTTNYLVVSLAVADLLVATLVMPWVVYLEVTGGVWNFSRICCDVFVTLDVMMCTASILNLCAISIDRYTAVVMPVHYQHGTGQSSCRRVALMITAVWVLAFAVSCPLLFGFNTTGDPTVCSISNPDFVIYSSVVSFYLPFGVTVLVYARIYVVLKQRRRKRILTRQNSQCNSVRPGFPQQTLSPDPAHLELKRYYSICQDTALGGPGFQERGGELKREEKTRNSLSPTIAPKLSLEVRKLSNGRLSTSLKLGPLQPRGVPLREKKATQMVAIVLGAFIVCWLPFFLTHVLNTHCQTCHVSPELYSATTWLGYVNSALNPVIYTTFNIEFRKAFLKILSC
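Cells plated overnight at 1500 cells/well, then exposed to library compounds with dopamine controls for 90 minutes at 37 degrees C. DiscoveRx reagent added for 30–60 minutes at room temperature; luminescence read, quantitative HTS format.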
KB-3-1 cytotox – qHTS assay for MDR1-selective chemotherapeutics: Primary screen using the parental adenocarcinoma cell KB-3-1. actives 1.4% (n = 400,000). KB-3-1 viability, CellTiter-Glo ATP luminescence, 72 h. Potency, µM (top dose mostly 46.1 µM), usual class: cytotoxic; note: potency is the fitted concentration of half-maximal effect; % is set by controls: 0 for no effect and ±100 for the full control effect; nearly all actives have a fitted effect of over 60% in size
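Parental KB-3-1 viability, qHTS format: 72 h compound exposure, 37 °C; CellTiter-Glo; media-only wells and DMSO plates as controls; concentration-effect fits on corrected data.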
MCF10A rereplic – A quantitative high throughput screen for small molecules that induce DNA re-replication in MCF 10a normal breast cells; MCF 10A DNA re-replication, Hoechst nuclear intensity, 48 h; Potency, µM (highest dose often 46.1 µM), inactives show at the top dose activity, positive = re-replication, most hits filed as activators; actives 2.9% (n = 350,000); note: potency is the fitted concentration of half-maximal effect; % of control where 0% means no effect; nearly all actives have a fitted effect of over 50% in size
SW480 rerep – A quantitative high throughput screen for small molecules that induce DNA re-replication in SW480 colon adenocarcinoma cells; actives 1.8% (n = 340,000); Potency, µM (titrated, usually from 46.1 µM), for the others: at the top dose re-replication activation, most hits filed as activators; SW480 DNA re-replication, Hoechst DNA content imaging, 48 h; AID 624297, 2012; note: potency is the fitted concentration of half-maximal effect; % of control where 0% means no effect; nearly all actives have a fitted effect of over 55% in size
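Readout is total intensity of Hoechst-stained nuclei, excited at 405 nm and collected at 500-530 nm. Compound treatment lasted 48 hr at 37 C in 5% CO2 before staining.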
D3 ag – qHTS of D3 Dopamine Receptor Agonist: qHTS | D(3) dopamine receptor (Homo sapiens), P35462 | actives 0.58% (n = 410,000) | AID 652048, 2013 | max activation, % | D3R DiscoveRx beta-arrestin cells, luminescence, 90 min; in the data active = max activation above about 30%; note: 0% is about no effect
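Cells at 1500/well, incubated overnight, then treated with pinned compounds (dopamine as control) for 90 min at 37 degrees C. DiscoveRx reagent added for 30 - 60 minutes at room temperature; luminescence read.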
The depositor's hits bear a star; i = inactive; ? = inconclusive; · = no result given; ! = repeats disagree. Unless noted, calls come from the whole dose curve; as a rule, active = well fitted curve in the direction sought with a large enough effect; inconclusive = small, poorly fitted or top-dose-only effect, or another doubt; inactive = no such curve, though single readings can be large; an effect the other way counts as inactive or inconclusive.

SMILES	KB-V1 cytotox	DRD3 antagonist	KB-3-1 cytotox	MCF10A rereplic	SW480 rerep	D3 ag
CCOC(=O)N1CCN(c2ncc3c(n2)CC(c2ccc(OC)c(OC)c2)CC3=O)CC1 (stereo not drawn)	4.1µM*	·	?	·	·	4
CCCN(CCC)CCCNC(=O)Cn1ncn2c(cc3sc(CC)cc32)c1=O	·	·	·	·	·	2
COC(=O)c1[nH]c2ccccc2c1NC(=O)Oc1ccccc1	i	-52*	i	-1%	-8%	-2
CC(C)CN=c1cc(-c2ccccc2)oc2ccc(Cl)cc12	?	-12	?	?	?	-7
COc1ccc(/C(C)=N/Nc2nc3ccccc3nc2C)cc1	i	-18	15µM*	15µM*	18µM*	-15
COC(=O)c1c(NC(=O)CCS(=O)(=O)c2ccccc2)sc2c1CCN(C)C2	·	15	·	?	?	-6
Cc1ccc(NC(=O)CN2CCSc3ccc(S(=O)(=O)N4CCCC4)cc32)cc1	12µM*	·	i	·	·	-6
COC(=O)[C@@]12C[C@@H](CC(=O)NCc3ccc(C)o3)C(=O)N(Cc3cccc4ccccc34)C1=CCC(C)(C)C2	?	8	i	·	·	-3
COCCN(CC(=O)Nc1cccc(C)c1C)C(=O)C1(c2ccccc2)CC1	18µM*	-3	i	-1%	0%	0
COc1cccc(/C=C2\SC(=S)N(CC(=O)N(C)C3CCS(=O)(=O)C3)C2=O)c1 (stereo not drawn)	i	-11	i	?	?	4
CC(=O)c1ccc(NC(=O)CN2CCN(c3ncccn3)CC2)cc1	i	-24	i	-7%	1%	70*
CN(Cc1c(F)cccc1Cl)c1ccc(S(=O)(=O)N2CCOCC2)cn1	18µM*	23	?	17%	-6%	-3
O=C(N/N=C/c1cc([N+](=O)[O-])ccc1Cl)c1cnccn1	i	-20	2.6µM*	?	5.2µM*	-18
Cc1ccc(C)c(CN2C(=O)CSc3ccc(C(=O)NCCN4CCOCC4)cc32)c1	i	7	i	0%	0%	4
CCOC(=O)c1ccc(NC(=O)CSc2nc3ccccc3c(=O)n2CCC(=O)NC2CCCCC2)cc1	i	·	i	·	·	1
Cc1cc(N2CCCCC2)nc(NCc2ccccc2)n1	?	-21	16µM*	?	?	-12
CC1=C(C(=O)N(C(C)C)C(C)C)CC(CC(=O)NCCc2ccccn2)C(=O)N1CCC1=CCCCC1 (stereo not drawn)	i	14	21µM*	·	·	-1
CN(C)c1ccc2nc3ccc(=O)cc-3sc2c1	16µM*	-17	?	·	·	-6
CC1(CCC(=O)N2CCCC(N3CCN(c4cccc(C(F)(F)F)c4)CC3)C2)CC1 (stereo not drawn)	?	-66*	?	?	?	-14
CN1c2ccccc2C(C)(C)C12CC(c1cccc(S(=O)(=O)N3CCCC3)c1)=NO2 (stereo not drawn)	6.5µM*	6	?	-55%	-9%	2
COc1ccccc1N1CCN(/N=C/c2cc([N+](=O)[O-])ccc2Cl)CC1	i	12	i	0.58µM*	-79%	-9
Cc1ccc2nc(N(CCCN(C)C)C(=O)c3ccc(S(=O)(=O)N4CCc5ccccc5C4)cc3)sc2c1	21µM*	-15	?	5.2µM*	?	-8
O=C(CCn1nnc2ccccc21)Nc1nnc(COc2ccccc2F)s1	i	-21	i	0%	-11%	0
S=C(Nc1ccc(Cl)cc1)c1nc2ccccc2s1	i	96	i	?	1%	5
COCCCNCCCOc1ccc(C)cc1Br	?	-73*	i	12%	0%	-20
SMILES	KB-V1 cytotox	DRD3 antagonist	KB-3-1 cytotox	MCF10A rereplic	SW480 rerep	D3 ag
COc1cccc(-c2ccnc3c(-c4ccc(F)cc4)c(C)nn23)c1	i	·	i	·	·	-5
CCC(C)c1ccccc1N1CC(C(=O)Nc2cc(S(=O)(=O)N3CCOCC3)ccc2OC)CC1=O (stereo not drawn)	i	3	i	9%	16µM*	-4
COC(=O)CNC(=O)CNC(=O)c1nn(-c2ccc(OC)c(Cl)c2)c(=O)c2ccccc12	i	-4	i	-2%	-3%	-5
COCc1cc(CN2CCCC2)c(O)c2ncccc12	?	-28	?	7%	-1%	0
Cc1nn(C(C)C(=O)N2CCN(c3ccc(Cl)cc3)CC2)c(=O)c2cc3occc3n12 (stereo not drawn)	i	·	?	·	·	-2
CC(=O)N1c2ccc(S(=O)(=O)N3CCCCCC3)cc2CC1C(=O)NCc1ccccc1F (stereo not drawn)	i	·	i	·	·	-10
Cc1cc(C)c(NC(=O)c2cc3c(=O)n4ccccc4nc3n2C)c(C)c1	·	·	·	·	·	17
COC(=O)c1ccc(NS(=O)(=O)c2cc(-c3cc(C)no3)ccc2OC)cc1	?	-52*	5.8µM*	25%	18µM*	1
CCOC(=S)SCC(=O)Nc1nc(-c2ccc(Br)cc2)cs1	5.8µM*	61	5.2µM*	8.2µM*	?	13
CCn1c(C)nc2cc(S(=O)(=O)N3CCCCC3)ccc21	i	1	i	5%	-3%	-5
CC(C)(C)N1CC(c2nc3ccccc3n2CCOc2ccccc2)CC1=O (stereo not drawn)	i	-7	i	0%	0%	7
CCCCN(Cc1ccccc1)C1CCN(Cc2ccccc2)CC1	i	-76*	i	?	-3%	-23
CCN(CC)C(=O)[C@@]1(c2ccccc2)C[C@@H]1CN	·	·	·	1%	0%	·
Cc1ccc(CNS(=O)(=O)c2cc(C(=O)Nc3cccc(C(F)(F)F)c3)ccc2F)cc1	·	·	·	·	·	-6
N#C/C(=C\c1ccccc1)C(=O)Nc1sc2c(c1C(N)=O)CCC2	i	·	i	·	·	15
CCOc1ccccc1NC(=O)Cc1coc2c(C)c(C)ccc12	?	·	i	·	·	3
CCOc1ccc(S(=O)(=O)NCc2ccc3c(c2)CCN3C(=O)c2ccc(C)cc2)cc1	·	·	·	·	·	9
CCc1ccc(C2=CC(c3cc(Br)ccc3F)n3ncnc3N2)cc1 (stereo not drawn)	9.2µM*	7	8.2µM*	17%	?	3
O=C(NCCc1csc(-c2ccc(C(F)(F)F)cc2)n1)c1ccc(F)c(F)c1	13µM*	·	23µM*	·	·	-8
